In experiment [1] the test system is Klebsiella pneumoniae. The settings on record: Concentration 32 ug.mL-1;; ASSAY_TEST Inhibition of Bacterial Growth; detection method Absorption (OD600); MEDIA CAMHB; plate type 384well; NBS; CORNING #3640; time 18 hr.
The subject of experiment [2] is Candida albicans. The settings on record: Concentration 32 ug.mL-1; ASSAY_TEST Inhibition of Fungal Growth; detection method Absorption (OD530).
Experiment [3] deals with Cryptococcus neoformans. The note with it: Concentration 32 ug.mL-1; ASSAY_TEST Inhibition of Fungal Growth; detection method Resazurin; Absorption (OD600-OD570); plate type 384well; NBS; CORNING #3640. In general terms: Alamar Blue is a resazurin reagent that responds to reducing activity.

Potency and affinity values are given separately.

For the molecule `CCc1nnc2c(SCC(=O)Nc3ccc(Br)cc3)nc3ccccc3n12`, the Inhibition is listed as -1.42% in experiment [1], 31.58% in experiment [2] and -6.67% in experiment [3].
Regarding `O=C(CCc1nnc2c(N3CCCCC3)nc3ccccc3n12)NCc1ccccc1Cl`, the Inhibition in experiment [1] was 12.77%; in experiment [2], 4.01%; in experiment [3], -16.16%.
For `Cc1nnc2c(=O)n(CC(=O)Nc3ccc(Br)cc3)c3ccccc3n12` the same measures were 3.12%, 2.53% and -1.52%.
For `Cc1ccccc1Oc1nccn2c(=O)n(CC(=O)Nc3ccc(Cl)c(Cl)c3)nc12` the same measures were 6.86%, 2.23% and -12.87%.
For `CCCCOc1ccc(-c2cc3c4nnc(SCC(=O)Nc5c(C)cccc5CC)n4ccn3n2)cc1` the same measures were -16.94%, -2.13% and -12.87%.
`COc1ccccc1NC(=O)Cn1nc2c(Oc3ccc(Cl)cc3)nccn2c1=O`: the Inhibition was 6.51% in experiment [1], 22.33% in experiment [2] and -8.59% in experiment [3].
In the case of `CC(C)c1ccc(Oc2nc3ccccc3n3c(=O)n(CC(=O)Nc4ccc5c(c4)OCO5)nc23)cc1`, the Inhibition in experiment [1] is given as 7.45%; in experiment [2] it was 1.68%; in experiment [3] it was -13.49%.
As to `Cc1cc(C)c(C(=O)CSc2nnc3c(=O)n(-c4ccc(F)cc4)ccn23)cc1C`, the values for the Inhibition in experiment [1], in experiment [2] and in experiment [3] were 7.49%, 4.64% and -8.78%, respectively.
In the same order, the values of `COc1cc(NC(=O)Cn2nc3c(N4CCCC4)nccn3c2=O)cc(OC)c1` are 0.81%, -1.46% and -4.76%.
In the same order, the values of `CCOC(=O)c1ccc(NC(=O)Cn2nc3c(Oc4ccccc4)nccn3c2=O)cc1` are 1.59%, -0.16% and -7.75%.
For `CCOc1ccc(-n2ccn3c(SCC(=O)NCc4ccc(Cl)cc4)nnc3c2=O)cc1` the same measures were 11.7%, 0.49% and -7.68%.
Consider `Cc1ccc(Oc2nc3ccccc3n3c(=O)n(CC(=O)Nc4ccc5c(c4)OCO5)nc23)cc1`, for which the Inhibition in experiment [1] is reported as 4.57%; in experiment [2], 10.98%; in experiment [3], -25.85%.
Regarding `CCCN(C)c1nccn2c(=O)n(CC(=O)Nc3cccc(C(F)(F)F)c3)nc12`, the values for the Inhibition in experiment [1], in experiment [2] and in experiment [3] were 7.15%, -0.05% and -3.78%, respectively.
In the same order, the values of `CC(C)c1ccc(NC(=O)Cn2nc3ccc(SCc4ccc(Cl)cc4)nn3c2=O)cc1` are 6.44%, 14.48% and -27.26%.
As to `COc1ccccc1CNC(=O)Cn1nc2c(N3CCC(C)CC3)nccn2c1=O`, the results for the Inhibition in experiment [1], in experiment [2] and in experiment [3] were 13.15%, 4.39% and -8.45%, respectively.
`CCOc1ccc(NC(=O)Cn2nc3ccc(SCc4ccc(Cl)cc4)nn3c2=O)cc1`: the Inhibition in experiment [1] is 7.43%; in experiment [2], 15.3%; in experiment [3], -13.71%.
In the same order, the values of `COc1cccc(NC(=O)Cn2nc3c(Sc4ccccc4)nccn3c2=O)c1` are 2.45%, 7.99% and -6.51%.
For `COc1cccc(CSc2nnc3c(=O)n(-c4ccc(Br)cc4)ccn23)c1` the same measures were 8.64%, 19.07% and -13.83%.
`O=c1n(Cc2nc(-c3ccc(OC(F)(F)F)cc3)no2)nc2ccc(-c3ccccc3)nn12`: the Inhibition in experiment [1] is on record as 8.49%; in experiment [2], 3.85%; in experiment [3], -17.12%.
With `Cc1ccc(NC(=O)Cn2nc3c(N4CCOCC4)nccn3c2=O)cc1F`, the Inhibition in experiment [1] is on record as 7.04%; in experiment [2], 3.27%; in experiment [3], -4.33%.
For `COc1ccc(CNC(=O)Cn2nc3c(SC4CCCCC4)nccn3c2=O)cc1` the same measures were 14.45%, 17.79% and -15.36%.
In the same order, the values of `CC(C)n1c(=O)c2ccc(C(=O)NC3CCCC3)cc2n2c(=O)n(Cc3cccc(C(F)(F)F)c3)nc12` are 13.79%, 1.19% and -23.89%.
In the same order, the values of `O=C(CSc1nnc2c(=O)n(-c3cccc(F)c3)ccn12)NCCc1ccccc1` are -3.34%, 5.41% and -10.18%.
For the molecule `Cc1cccc(CN(c2ccccc2)S(=O)(=O)c2cccn3c(C)nnc23)c1`, the Inhibition in experiment [1] is 4.77%; in experiment [2], -0.3%; in experiment [3], -6.4%.
For `CCC(Sc1nnc2c(=O)n(-c3ccccc3)ccn12)C(=O)Nc1ccc(OC)cc1OC` (stereo not drawn) the same measures were 9.44%, 2.91% and -10.74%.
In the same order, the values of `O=c1n(Cc2ccc3c(c2)OCO3)nc2ccc(-c3ccccc3)nn12` are 13.28%, 2.43% and -7.16%.
As to `CC(C)Cn1c(=O)c2sccc2n2c(=O)n(Cc3ccc(Br)cc3)nc12`, the Inhibition was 4.98% in experiment [1], -2.24% in experiment [2] and -27.05% in experiment [3].
For `COC(=O)c1ccc(NC(=O)Cn2nc3ccc(C(=O)NCc4ccccc4)cn3c2=O)cc1` the same measures were 7.68%, 0.61% and -23.41%.
For `O=c1c2sccc2n2c(=O)n(Cc3ccccc3F)nc2n1CCc1ccccc1` the same measures were 8.76%, 0.77% and -30.71%.
For the molecule `O=C(Cn1nc2c(SCc3ccc(Cl)cc3)nccn2c1=O)Nc1ccccc1F`, the values for the Inhibition in experiment [1], in experiment [2] and in experiment [3] were 4.91%, 1.79% and -4.96%, respectively.
For `CCCn1c(=O)c2sccc2n2c(=O)n(CC(=O)c3ccccc3)nc12`, the Inhibition is on record as 3.65% in experiment [1], 4.43% in experiment [2] and -9.13% in experiment [3].
For `CCc1ccc(NC(=O)Cn2nc3c4cc(-c5ccc(Cl)cc5)nn4ccn3c2=O)cc1` the same measures were 19.83%, 3.83% and -20.86%.
In the same order, the values of `COc1cccc(CN(c2ccc(F)cc2)S(=O)(=O)c2ccc3nnc(C)n3c2)c1` are 7.98%, -0.17% and -13.2%.
Consider `Cc1ccccc1CSc1nnc2c(=O)n(-c3ccc(F)cc3)ccn12`, for which the Inhibition in experiment [1] is 9.44%; in experiment [2], 1.51%; in experiment [3], -10.33%.
In the same order, the values of `Cc1ccc(NC(=O)Cn2c(=O)c3nnc(C(C)C)n3c3ccccc32)cc1` are 2.07%, 1.19% and -10.22%.
For `COc1cccc(Oc2nccn3c(=O)n(CC(=O)Nc4cccc(Br)c4)nc23)c1`, the Inhibition in experiment [1] is 6.87%; in experiment [2], 0.25%; in experiment [3], -8.58%.
In the same order, the values of `COc1cccc(-n2ccn3c(SCC(=O)c4ccc(F)cc4)nnc3c2=O)c1` are 12.25%, 2.59% and -11.08%.
In the case of `CCOc1ccccc1NC(=O)Cn1nc2c3cc(-c4ccc(OC)cc4)nn3ccn2c1=O`, the Inhibition is on record as 11.29% in experiment [1], 0.88% in experiment [2] and -6.6% in experiment [3].
On to `COc1cccc(-n2ccn3c(SCC(=O)Nc4ccc(OC)c(OC)c4)nnc3c2=O)c1`, for which the Inhibition in experiment [1] is 16.13%; in experiment [2] it was 5.16%; in experiment [3], -5.69%.
In the same order, the values of `CCc1ccc(N(Cc2ccccc2)S(=O)(=O)c2cccn3c(C)nnc23)cc1` are 5.96%, -1.36% and -9.98%.
Consider `Cc1ccc(CNC(=O)Cn2nc3c(Sc4cccc(F)c4)nccn3c2=O)cc1`, for which the Inhibition in experiment [1] is -2.32%; in experiment [2], 4.04%; in experiment [3], -11.39%.
In the same order, the values of `COc1ccccc1Cn1c(=O)c2sccc2n2c(=O)n(Cc3cccc(C)c3)nc12` are 9.07%, 1.33% and -25.61%.
As to `Cc1ccccc1NC(=O)Cn1nc2c(SC3CCCCC3)nccn2c1=O`, the Inhibition in experiment [1] was 5.55%; in experiment [2], -0.37%; in experiment [3], -26.02%.
As to `Cc1ccc(-c2ccc3nn(CC(=O)Nc4ccc(C(C)C)cc4)c(=O)n3n2)cc1C`, the Inhibition in experiment [1] is recorded as 2.75%; in experiment [2], 3.46%; in experiment [3], -11.72%.
For `Cc1nnc2ccc(S(=O)(=O)N(Cc3ccccc3)c3ccc(F)cc3)cn12`, the Inhibition in experiment [1] is recorded as 4.54%; in experiment [2], 1.53%; in experiment [3] it was -1.68%.
In the same order, the values of `Cc1cc(Nc2ccc(F)cc2)nc2nn(CCc3ccccc3)c(=O)n12` are 16.97%, 1.44% and -10.99%.
As to `COc1cc(NC(=O)Cn2nc3ccc(SC(C)C)nn3c2=O)cc(OC)c1`, the values for the Inhibition in experiment [1], in experiment [2] and in experiment [3] were 4.22%, 10.99% and -7.98%, respectively.
In the same order, the values of `COc1ccc(CNC(=O)Cn2nc3c(Oc4cccc(C)c4C)nccn3c2=O)cc1` are 3.56%, -0.71% and -3.17%.
For `COc1ccccc1CNC(=O)CSc1nnc2c3cc(-c4ccc(C)cc4)nn3ccn12` the same measures were -1.35%, -1.83% and -12.39%.
For the molecule `Cc1ccc(N(CC(=O)OC(C)(C)C)S(=O)(=O)c2cccn3cnnc23)cc1`, the Inhibition in experiment [1] is 9.31%; in experiment [2], 3.93%; in experiment [3], -6.45%.
For `CC(C)c1nnc2c(=O)n(CC(=O)Nc3cccc(F)c3)c3ccccc3n12`, the Inhibition in experiment [1] was 24.07%; in experiment [2], 3.13%; in experiment [3] it was -19.58%.
Consider `CC(C)CCNC(=O)CSc1nnc2c3cc(-c4ccccc4)nn3ccn12`, for which the Inhibition in experiment [1] is 15.29%; in experiment [2], 4.42%; in experiment [3] it was -17.81%.
As for `Cc1ccc(-c2cc3c4nn(CC(=O)Nc5c(C)cccc5C)c(=O)n4ccn3n2)cc1`, the Inhibition is recorded as 9.73% in experiment [1], -0.52% in experiment [2] and -14.67% in experiment [3].
Take `COc1ccc(NC(=O)Cn2nc3c4cc(-c5ccc(C)c(C)c5)nn4ccn3c2=O)cc1Cl`: the figures for the Inhibition in experiment [1], in experiment [2] and in experiment [3] were 8.4%, 6.09% and -7.3%, respectively.
As to `Cc1cc2nn(CC(=O)N3CCCC3)c(=O)n2c(Nc2ccc(C)c(F)c2)n1`, the results for the Inhibition in experiment [1], in experiment [2] and in experiment [3] were 9.72%, 0.7% and -5.41%, respectively.
For `Cc1ccc(-c2ccc3nn(CC(=O)N4CCN(c5ccccc5F)CC4)c(=O)n3n2)cc1C` the same measures were 9.79%, 0.84% and -7.8%.
For `COc1ccccc1-n1ccn2c(SCc3cccc(F)c3)nnc2c1=O` the same measures were 7.21%, 2.05% and -9.16%.
For `CC(C)c1nnc2c(SCC(=O)N3CCN(c4ccccc4F)CC3)nc3ccccc3n12` the same measures were 4.71%, -5.14% and -28.6%.
In the case of `COc1ccc(NC(=O)CSc2nc3ccccc3n3cnnc23)cc1OC`, the figures for the Inhibition in experiment [1], in experiment [2] and in experiment [3] were 13.64%, 4.39% and -35.7%, respectively.
Regarding `CCc1nnc2c(S(=O)(=O)N(Cc3cc(F)cc(F)c3)c3ccc(F)cc3)cccn12`, the Inhibition in experiment [1] is -0.25%; in experiment [2], 4.45%; in experiment [3], -8.28%.
In the same order, the values of `O=C(Cn1nc2c(SCc3ccccc3)nccn2c1=O)NC1CCCC1` are 3.94%, 1.33% and -3.97%.

A word on the Inhibition: it is the change of the read-out against control, counted positive when it falls.

For the origin of these results see ChEMBL document CHEMBL4513146, “CO-ADD screening of Karazin Kharkiv National University (Ukraine) compounds”.
